Laboratory results from PubChem BioAssay (NCI).
Where “and” joins values, the source holds several entries; their conditions need not be identical. Identical values can stand only once. This is part of a sample that, as a whole, favours compounds with a hit. Of some 79,000 tested, about 15% had one in any assay. Some structures have more than one record in an assay (separate samples or runs), and their calls can disagree. Calls of active or inactive are those of the source. No stated cut-off is given here; in the data, active means growth inhibition above about 70%; inactive means the rest.

Tests used:
[1] = NCI Yeast Anticancer Drug Screen. Data for the rad50 strain (AID 155);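 further: 0% = growth of vehicle-only cultures of the same strain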; conditions: S. cerevisiae rad50 strain growth inhibition, stronger effect = higher value
How it was run: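 Genetically altered yeast (DNA repair pathway); compound treatment; growth inhibition vs vehicle ctrl.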

[2] = NCI Yeast Anticancer Drug Screen. Data for the mec2-1 strain (AID 157); conditions: S. cerevisiae mec2-1 strain, stronger effect = higher value
How it was run: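 Strain: mec2-1 (DNA repair/cell cycle alteration). Compound exposure, then growth measured; inhibition expressed relative to vehicle.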

[3] = NCI Yeast Anticancer Drug Screen. Data for the sgs1 mgt1 strain (AID 161);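 further: 0% = growth of cultures given vehicle only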; conditions: S. cerevisiae sgs1 mgt1 strain, stronger effect = higher value
How it was run: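 Inhibition of yeast growth, normalised to vehicle-treated controls, is reported for a strain bearing genetic alterations in DNA damage repair.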

[4] = NCI Yeast Anticancer Drug Screen. Data for the cln2 rad14 strain (AID 165);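 further: 0% = growth equal to vehicle treated cultures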; conditions: S. cerevisiae cln2 rad14 strain, stronger effect = higher value
How it was run: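 Compounds are applied to the cln2 rad14 yeast strain, and growth is then compared with that of vehicle-treated cultures to give inhibition.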

[5] = NCI Yeast Anticancer Drug Screen. Data for the bub3 strain (AID 167); conditions: S. cerevisiae bub3 mutant strain, stronger effect = higher value
How it was run: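 Yeast carrying a defined mutation is treated with each compound, and growth is compared with that of vehicle-exposed cells to give inhibition.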

[6] = NCI Yeast Anticancer Drug Screen. Data for the mlh1 rad18 strain (AID 175); conditions: S. cerevisiae mlh1 rad18 strain growth inhibition, stronger effect = higher value
How it was run: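 Read-out is yeast growth inhibition, calculated against vehicle-only controls. The compound was applied to a strain engineered with DNA damage repair alterations.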

[7] = at 5.0 µM (retest, dose inferred, filed as 0.5)
[8] = at 50.0 µM (retest, dose inferred, filed as 5.0)

Row | SMILES | growth inhibition [1, 7] | growth inhibition [1, 8] | growth inhibition ([1]; at 50.0 µM) | growth inhibition [2, 7] | growth inhibition [2, 8] | growth inhibition ([2]; at 50.0 µM) | growth inhibition [3, 7] | growth inhibition [3, 8] | growth inhibition ([3]; at 50.0 µM) | growth inhibition [4, 7] | growth inhibition [4, 8] | growth inhibition ([4]; at 50.0 µM) | growth inhibition [5, 7] | growth inhibition [5, 8] | growth inhibition ([5]; at 50.0 µM) | growth inhibition [6, 7] | growth inhibition [6, 8] | growth inhibition ([6]; at 50.0 µM)
1 | OC1CC2CCCC(C1)C2 (stereo not given) | -2% (inactive) | 3% (inactive) | -17.8% (inactive) | 4% (inactive) | 1% (inactive) | 17.8% (inactive) | -2% (inactive) | 3% (inactive) | -12.2% (inactive) | -5% (inactive) | -3% (inactive) | 72.5% (active) | 0% (inactive) | -10% (inactive) | -18.6% (inactive) | -1% (inactive) | -2% (inactive) | -1.65% (inactive)
2 | Nc1nccnc1C(=O)O | -166% (inactive) | -152% (inactive) | -12.1% (inactive) and 7.75% (inactive) | -49% (inactive) | -52% (inactive) | 20.9% (inactive) and 0.9% (inactive) | -63% (inactive) | -61% (inactive) | -2.45% (inactive) and 6.3% (inactive) | -59% (inactive) | -54% (inactive) | 67.5% (inactive) and 5.6% (inactive) | -74% (inactive) | -75% (inactive) | 18.8% (inactive) and -1.75% (inactive) | -145% (inactive) | -108% (inactive) | 11.6% (inactive) and 8.25% (inactive)
3 | O=C1CCC(c2ccccc2)(C2(c3ccccc3)CCC(=O)O2)O1 (stereo not given) | 1% (inactive) | 7% (inactive) | 17.4% (inactive) and 59.5% (inactive) | -4% (inactive) | 4% (inactive) | 4.8% (inactive) and 50.9% (inactive) | 3% (inactive) | 57% (inactive) | 12.4% (inactive) and 70.5% (active) | 4% (inactive) | 52% (inactive) | 4.35% (inactive) and 13.1% (inactive) | 2% (inactive) | 21% (inactive) | 13.8% (inactive) and 10.7% (inactive) | 4% (inactive) | 47% (inactive) | -0.2% (inactive) and 63.1% (inactive)
4 | CCCCCCCCCC(=O)c1ccc(O)c(O)c1O | 99% (active) | 98% (active) | 90.3% (active) | 99% (active) | 98% (active) | 91.8% (active) | 44% (inactive) | 94% (active) | 93.1% (active) | 63% (inactive) | 96% (active) | 91.1% (active) | 77% (active) | 79% (active) | 90.5% (active) | 100% (active) | 99% (active) | 89.7% (active)
5 | OCCNc1nc(NCCO)c2nc(-c3ccccc3)c(-c3ccccc3)nc2n1 | 8% (inactive) and -2% (inactive) | 61% (inactive) and 43% (inactive) | -2.2% (inactive) and 58% (inactive) | -3% (inactive) and 1% (inactive) | 45% (inactive) | -0.45% (inactive) and 43.8% (inactive) | -9% (inactive) and 0% (inactive) | 88% (active) and 51% (inactive) | 0.6% (inactive) and 57.6% (inactive) | 6% (inactive) and -2% (inactive) | 37% (inactive) and 32% (inactive) | -7.45% (inactive) and 49.8% (inactive) | 6% (inactive) and -1% (inactive) | 61% (inactive) and 43% (inactive) | -0.8% (inactive) and 41.7% (inactive) | 5% (inactive) and -1% (inactive) | 89% (active) and 52% (inactive) | 16.5% (inactive) and 61.2% (inactive)
6 | Oc1c(Cl)cc(Cl)cc1Cc1cc(Cl)cc(Cl)c1O | 93% (active) and 80% (active) | 98% (active) | 98.2% (active) and 99% (active) | 86% (active) and 85% (active) | 99% (active) | 98.8% (active) and 99.2% (active) | 92% (active) and 85% (active) | 98% (active) | 98.1% (active) and 99.4% (active) | 97% (active) and 84% (active) | 99% (active) and 98% (active) | 99% (active) | 88% (active) and 74% (active) | 98% (active) | 98.4% (active) and 99.3% (active) | 94% (active) and 89% (active) | 98% (active) | 98.5% (active) and 99.2% (active)
7 | CC(=O)NC1C(O)OC(CO)C(OC2OC(CO)C(O)C(O)C2NC(=O)NCCCCCCNC(=O)n2cc(F)c(=O)[nH]c2=O)C1O (stereo not given) | 3% (inactive) and 85% (active) | 58% (inactive) and 98% (active) | 43.1% (inactive) and 91.9% (active) | -5% (inactive) and 78% (active) | 70% (active) and 99% (active) | 72.2% (active) and 93.5% (active) | 7% (inactive) and 93% (active) | 81% (active) and 98% (active) | 78.8% (active) and 88.5% (active) | 8% (inactive) and 52% (inactive) | 20% (inactive) and 98% (active) | 24.8% (inactive) and 63.7% (inactive) | 5% (inactive) and 46% (inactive) | 19% (inactive) and 99% (active) | 25.2% (inactive) and 75.5% (active) | 4% (inactive) and 87% (active) | 48% (inactive) and 98% (active) | 37% (inactive) and 86.8% (active)
8 | CC(=O)OC(OC(C)=O)c1c2ccccc2cc2ccccc12 | 36% (inactive) | 97% (active) | 89.3% (active) | 15% (inactive) | 96% (active) | 93.2% (active) | 27% (inactive) | 97% (active) | 88.9% (active) | 14% (inactive) | 92% (active) | 91.1% (active) | 8% (inactive) | 97% (active) | 85.5% (active) | 23% (inactive) | 97% (active) | 85.7% (active)
9 | CN(C)C(=Nc1nc(=[N+](C)C)ss1)N(C)C | -17% (inactive) | -10% (inactive) | 93% (active) | 3% (inactive) | 8% (inactive) | 44.2% (inactive) | 8% (inactive) | -19% (inactive) | 86% (active) | 12% (inactive) | 13% (inactive) | 30.4% (inactive) | 10% (inactive) | 10% (inactive) | 49.4% (inactive) | 15% (inactive) | 13% (inactive) | 81.8% (active)
10 | Clc1ccc(CNCCCNCc2ccc(Cl)cc2)cc1 | 80% (active) | 15% (inactive) | 27.8% (inactive) | 100% (active) | 31% (inactive) | 23% (inactive) | 67% (inactive) | 31% (inactive) | 50.4% (inactive) | 49% (inactive) | 13% (inactive) | 72% (active) | 91% (active) | 20% (inactive) | 27.3% (inactive) | 96% (active) | 13% (inactive) | 29.9% (inactive)
11 | CC1=CC(C)(C)Nc2ccc(CSc3ccccc3)cc21 | 7% (inactive) | 25% (inactive) | 8.1% (inactive) and 36.4% (inactive) | -8% (inactive) | -17% (inactive) | 11.9% (inactive) and 5.5% (inactive) | -1% (inactive) | 10% (inactive) | 12.4% (inactive) and 13.9% (inactive) | -13% (inactive) | 6% (inactive) | -1.1% (inactive) and 19.8% (inactive) | -11% (inactive) | 6% (inactive) | 29.3% (inactive) and 60.9% (inactive) | 23% (inactive) | 16% (inactive) | 37.4% (inactive) and 15.6% (inactive)
12 | Nc1ncnc2c1ncn2CCCl | 2% (inactive) | -4% (inactive) | 8.2% (inactive) | -2% (inactive) | 5% (inactive) | -1.35% (inactive) | 2% (inactive) | 10% (inactive) | 14.3% (inactive) | -7% (inactive) | 5% (inactive) | -6.85% (inactive) | -2% (inactive) | 6% (inactive) | 32.4% (inactive) | -2% (inactive) | -4% (inactive) | 50.2% (inactive)
13 | O=C(NC(C(=O)O)c1ccccc1)OCc1ccccc1 (stereo not given) | -3% (inactive) | -3% (inactive) | -3% (inactive) and -15.4% (inactive) and 0.9% (inactive) | 1% (inactive) | 0% (inactive) | -28.1% (inactive) and -22.8% (inactive) and 0.9% (inactive) | -1% (inactive) | -2% (inactive) | -23.6% (inactive) and -3.2% (inactive) | 1% (inactive) | -2% (inactive) | -12.2% (inactive) and 88% (active) | -1% (inactive) | -2% (inactive) | -8.4% (inactive) and 21.4% (inactive) | 3% (inactive) | -1% (inactive) | -7.9% (inactive) and 2.55% (inactive) and 48.3% (inactive)
14 | C[C@@H](O)[C@H]1CC[C@H]2[C@@H]3CCC4=C/C(=N/O)CC[C@]4(C)[C@H]3CC[C@]12C | 36% (inactive) | 51% (inactive) | 7.4% (inactive) | 15% (inactive) | 20% (inactive) | 22.2% (inactive) | 44% (inactive) | -34% (inactive) | 36.1% (inactive) | 16% (inactive) | 78% (active) | -0.05% (inactive) | -2% (inactive) | 61% (inactive) | 80.8% (active) | 54% (inactive) | 68% (inactive) | 36.1% (inactive)
15 | O=C(OCC(OC(=O)c1ccccc1)C(OC(=O)c1ccccc1)C(OC(=O)c1ccccc1)C(OC(=O)c1ccccc1)c1nn[nH]n1)c1ccccc1 (stereo not given) | 61% (inactive) and 23% (inactive) | 72% (active) and 81% (active) | 93.1% (active) and 90.7% (active) | 52% (inactive) and 41% (inactive) | 72% (active) and 77% (active) | 87.5% (active) and 89% (active) | 54% (inactive) and 18% (inactive) | 72% (active) and 75% (active) | 93.3% (active) and 91.6% (active) | 54% (inactive) and 40% (inactive) | 75% (active) and 82% (active) | 90.2% (active) and 90.3% (active) | 75% (active) and 16% (inactive) | 88% (active) and 74% (active) | 78.6% (active) and 82.8% (active) | 60% (inactive) and 26% (inactive) | 74% (active) and 81% (active) | 89.2% (active) and 90% (active)
